According to PubChem BioAssay (Tox21):
Where “and” joins values, the source holds several entries; their conditions need not be identical. Equal values may be shown once. Records with an inconclusive call do not appear. Entries that show only a call come without a potency. Some compounds were tested as several samples or in several runs, with calls that do not always agree. Calls of active or inactive are those of the source. Unless noted, the call rests on the fitted dose curve; in most records, active means well fitted curve in the direction sought with a large enough effect in the repeat runs; inconclusive means weak or mixed curves; inactive means no such curve, though single readings can be large; an effect the other way counts as inactive or inconclusive.

Assays:
[1] = qHTS assay for small molecules that induce genotoxicity in human embryonic kidney cells expressing luciferase-tagged ATAD5 (AID 651632); further: nearly all actives have a fitted effect of over 15% in size
Summary of the method: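 Quantitative HTS in HEK293T expressing luciferase-tagged ATAD5, whose levels rise upon DNA damage. Exposure ran 16 hr at 37C and 5% CO2, with luminescence read 30 min after Amplite addition at room temperature.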

[2] = qHTS assay for small molecule agonists of the p53 signaling pathway - cell viability (AID 651633; calls by dose curve; further: nearly all actives have a fitted effect of over 30% in size; further: potency means the concentration at half of the fitted maximal effect)
Summary of the method: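 p53RE-bla cells were treated with compound for 16 hours at 37 C. Cytotoxicity was then measured as CellTiter-Glo luminescence after 30 min at room temperature.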

[3] = qHTS assay for small molecules that induce genotoxicity in human embryonic kidney cells expressing luciferase-tagged ATAD5 - cell viability (AID 651634; calls by dose curve; further: nearly all actives have a fitted effect of over 25% in size; further: potency means the concentration at half of the fitted maximal effect)
Summary of the method: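 After 15.5 hr incubation with compound at 37C, 5% CO2, HEK293T ATAD5-luciferase cells received CellTiter-Fluor reagent; fluorescence intensity was quantified following 30 min at 37C.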

[4] = qHTS assay to test for compound auto fluorescence at 590 nm (red) in HepG2 cells (AID 720674)
Summary of the method: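 Fluorescence at 590 nm emission following 540 nm excitation was recorded from HepG2 wells one hour after compound transfer, with DMSO-only wells as vehicle and Rose Bengal sodium equivalency as the scale.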

[5] = qHTS assay to test for compound auto fluorescence at 535 nm (green) in HepG2 cells (AID 720675)
[6] = qHTS assay to test for compound auto fluorescence at 460 nm (blue) in HEK293 cells (AID 720678); further: potency means the concentration at half of the fitted maximal effect
Summary of the method: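 Triamterene serves as the blue fluorophore standard. Compound signal at 405/460 nm is read in HEK293 wells (2,000 cells, 10% dialyzed FBS) after overnight treatment at 37C.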

[7] = qHTS assay to test for compound auto fluorescence at 590 nm (red) in HEK293 cells (AID 720679)
Summary of the method: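 We plated HEK293 cells in 10% dialyzed FBS medium, let them adhere for 4-5 hr, then added 23 nL compound. Overnight at 37C and 5% CO2 preceded fluorescence measurement at 540/590nm.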

[8] = qHTS assay to test for compound auto fluorescence at 535 nm (green) in HEK293 cells (AID 720680)
[9] = qHTS assay to test for compound auto fluorescence at 460 nm (blue) in HEK293 cell free culture (AID 720681); further: potency means the concentration at half of the fitted maximal effect
Summary of the method: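 Compounds were added to cell-free DMEM with 10% FBS and fluorescence read directly. The blue channel used 405 nm excitation and 460 nm emission, with triamterene as the reference fluorophore.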

[10] = qHTS assay to test for compound auto fluorescence at 535 nm (green) in HEK293 cell free culture (AID 720682)
Summary of the method: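 Green-label autofluorescence (485 nm excitation, 535 nm emission) measured on compound added to cell-free culture medium (DMEM, 10% FBS). Output is expressed relative to fluorescein.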

[11] = qHTS assay to test for compound auto fluorescence at 590 nm (red) in HEK293 cell free culture (AID 720683)
Summary of the method: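 Cell-free wells of DMEM with 10% FBS received compound, and intrinsic fluorescence was read at excitation/emission 540/590 nm. Values expressed as equivalence to Rose Bengal sodium.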

[12] = qHTS assay to test for compound auto fluorescence at 590 nm (red) in HepG2 cell free culture (AID 720684)
Summary of the method: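 Auto fluorescence equivalency versus Rose Bengal sodium, red channel Ex/Em 540/590 nm; compounds in cell-free MEM/10% FBS; DMSO vehicle control.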

[13] = qHTS assay to test for compound auto fluorescence at 460 nm (blue) in HepG2 cell free culture (AID 720685); further: potency means the concentration at half of the fitted maximal effect
Summary of the method: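 Cell-free plates of MEM plus 10% FBS received 23 nL compound or DMSO vehicle; blue-channel (405/460 nm) intensity scored against triamterene as reference fluorophore.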

[14] = qHTS assay to test for compound auto fluorescence at 535 nm (green) in HepG2 cell free culture (AID 720686)
[15] = qHTS assay to test for compound auto fluorescence at 460 nm (blue) in HepG2 cells (AID 720687); further: potency means the concentration at half of the fitted maximal effect
Summary of the method: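 HepG2 cells in MEM with 10% FBS, attached overnight at 37 C, were exposed to compound or DMSO for 1 hr at 37 C, 5% CO2. Blue fluorescence was read at 405/460 nm, with triamterene as reference fluorophore.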

[16] = target: Glucocorticoid receptor (Homo sapiens) (UniProt P04150); experiment: qHTS assay to identify small molecule agonists of the glucocorticoid receptor (GR) signaling pathway (AID 720691; active means well fitted activation curve with a large enough effect in the signal ratio in the repeat runs, not every such curve was filed as active; the % refers to the signal ratio); details: GR-bla HeLa, beta-lactamase reporter ratio, 18 h; activation: at 62.4 µM (top of the series)
Glucocorticoid receptor (Homo sapiens), sequence (P04150 whole entry, looked up): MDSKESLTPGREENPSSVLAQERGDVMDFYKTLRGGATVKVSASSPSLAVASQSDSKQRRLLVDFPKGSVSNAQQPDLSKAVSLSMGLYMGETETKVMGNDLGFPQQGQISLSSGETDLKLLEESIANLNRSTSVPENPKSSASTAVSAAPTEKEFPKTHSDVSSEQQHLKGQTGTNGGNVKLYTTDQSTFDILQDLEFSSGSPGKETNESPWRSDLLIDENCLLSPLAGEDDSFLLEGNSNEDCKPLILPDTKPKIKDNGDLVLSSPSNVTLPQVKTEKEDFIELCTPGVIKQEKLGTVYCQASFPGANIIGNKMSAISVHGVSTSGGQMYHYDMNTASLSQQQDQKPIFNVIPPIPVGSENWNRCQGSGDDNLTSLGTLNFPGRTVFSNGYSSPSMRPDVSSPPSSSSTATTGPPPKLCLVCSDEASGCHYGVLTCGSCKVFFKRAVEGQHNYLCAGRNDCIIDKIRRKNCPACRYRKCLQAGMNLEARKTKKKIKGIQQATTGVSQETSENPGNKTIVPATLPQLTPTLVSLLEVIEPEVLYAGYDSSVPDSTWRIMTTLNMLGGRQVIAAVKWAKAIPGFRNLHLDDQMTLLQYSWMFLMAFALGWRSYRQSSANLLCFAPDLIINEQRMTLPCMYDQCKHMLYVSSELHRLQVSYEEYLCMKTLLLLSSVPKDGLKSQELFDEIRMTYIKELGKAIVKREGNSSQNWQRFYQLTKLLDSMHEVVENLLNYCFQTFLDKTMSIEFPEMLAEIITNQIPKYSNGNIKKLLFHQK
Summary of the method: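 Cells: GR-bla HeLa, endogenous GR with stably integrated GRE-beta-lactamase reporter. Treatment 18 h, 37 C, compounds delivered in DMSO. Detection via LiveBLAzer B/G FRET substrate, 2 h RT, fluorescence intensity.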

[17] = target: Glucocorticoid receptor (Homo sapiens) (UniProt P04150); experiment: qHTS assay to identify small molecule antagonists of the glucocorticoid receptor (GR) signaling pathway (AID 720692; active means well fitted inhibition curve with a large enough effect in the signal ratio in the repeat runs, not every such curve was filed as active; the % refers to the signal ratio; further: potency means the concentration at half of the fitted maximal effect)
Summary of the method: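 Quantitative HTS in antagonist format: HeLa cells expressing endogenous GR and a stably integrated GRE-bla reporter, stimulated with 5 nM dexamethasone (final) alongside test compounds for 18 h.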

[18] = qHTS assay for small molecule disruptors of the mitochondrial membrane potential - cell viability (AID 720634; calls by dose curve; further: nearly all actives have a fitted effect of over 20% in size; further: potency means the concentration at half of the fitted maximal effect)
Summary of the method: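 ATP-based luminescent viability readout (CellTiter-Glo, 30 min, room temperature) in HepG2 cells multiplexed with the m-MPI membrane potential dye; compound exposure lasted 1 hr at 37 C.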

[19] = qHTS assay for small molecule disruptors of the mitochondrial membrane potential (AID 720635); further: potency means the concentration at half of the fitted maximal effect
Summary of the method: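 HepG2 cells exposed to compound 1 hr at 37C, then Mito-MPS dye 30 min. Ratio read of aggregate (540/590 nm) versus monomer (490/535 nm) fluorescence.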
Tags describe the fitted curve by direction and shape or compound fluorescence and quenching.

Compound | Potency [1] | Potency [2] | Potency [3] | Potency [4] | Potency [5] | Potency [6] | Potency [7] | outcome [8] | Potency [9] | outcome [10] | Potency [11] | Potency [12] | Potency [13] | Potency [14] | Potency [15] | Potency [16] | Potency [17] | Potency [18] | Potency [19]
O=C(Oc1ccccc1)c1ccccc1C(=O)Oc1ccccc1 | inactive | inactive | inactive | inactive | inactive | inactive | inactive | inactive | inactive | inactive | inactive | inactive | inactive | inactive | inactive | inactive | inactive |  | 
CC(C)C(C)(C)C(C)(C)C(C)(C)S | inactive | inactive | inactive | inactive | inactive | inactive | inactive | inactive | inactive | inactive | inactive | inactive | inactive | inactive | inactive |  |  |  | 
CCCCN(CCCC)C(=O)N(CCCC)CCCC | inactive | inactive | inactive |  | inactive | inactive | inactive | inactive | inactive | inactive | inactive | inactive | inactive | inactive | inactive | inactive |  |  | 
CSc1ccc(/C=C2/C(C)=C(CC(=O)O)c3cc(F)ccc32)cc1 | inactive | 26.6 µM (active) |  | inactive | inactive | inactive | inactive | inactive | inactive | inactive | inactive | inactive | inactive | inactive | inactive |  |  | inactive | 
Oc1ccc2c(c1)-c1ccccc1C2 | inactive | inactive | inactive | inactive | inactive | inactive | inactive | inactive | inactive | inactive | inactive | inactive | inactive | inactive | inactive |  |  |  | 9.69 µM (active)
CCOc1nc2cccc(C(=O)OC(C)OC(=O)OC3CCCCC3)c2n1Cc1ccc(-c2ccccc2-c2nn[nH]n2)cc1 (configuration not stated) | inactive | 12.2 µM (active) |  | inactive | inactive | inactive | inactive | inactive | inactive | inactive | inactive | inactive | inactive | inactive | inactive |  |  |  | 13.7 µM (active)
Clc1ccccc1C(c1ccccc1)(c1ccccc1)n1ccnc1 | inactive | 19.3 µM (active) |  | inactive | inactive | inactive | inactive | inactive | inactive | inactive | inactive | inactive | inactive | inactive | inactive |  | 7.23 µM (active) | inactive and 54.5 µM (active) | 10.1 µM (active) and 9.69 µM (active)
CC[C@H](c1ccc(O)cc1)[C@@H](CC)c1ccc(O)cc1 | inactive | inactive and 54.5 µM (active) | inactive |  | inactive | inactive | inactive | inactive | inactive | inactive | inactive | inactive | inactive | inactive | inactive |  |  |  | 8.04 µM (active) and 9.69 µM (active)
CC1(C)CCC(C)(C)c2cc(C(=O)Nc3ccc(C(=O)O)cc3)ccc21 | inactive | 61.1 µM (active) |  | inactive | inactive | inactive |  | inactive | inactive | inactive | inactive | inactive | inactive | inactive | inactive |  |  | inactive | 54.5 µM (active)
CN(C/C=C/C#CC(C)(C)C)Cc1cccc2ccccc12 | inactive |  | inactive | inactive | inactive |  | inactive | inactive | inactive | inactive | inactive | inactive | inactive | inactive | inactive |  | inactive | inactive | inactive
CC(C)OC(=O)c1cc2c(OCC(O)CNC(C)(C)C)cccc2[nH]1 (configuration not stated) |  | inactive | inactive | inactive | inactive | inactive | inactive | inactive | inactive | inactive | inactive | inactive | inactive |  | inactive | inactive | inactive | inactive | inactive
OCCN(CCO)c1nc(N2CCCCC2)c2nc(N(CCO)CCO)nc(N3CCCCC3)c2n1 | inactive |  |  | inactive | inactive | 12.6 µM [fluorescent] (active) |  | inactive | 12.6 µM (active) | inactive | inactive | inactive | 12.6 µM [fluorescent] (active) | inactive | 12.6 µM [fluorescent] (active) |  |  | inactive | 
Cc1cc(O)c(Cl)c(C)c1Cl |  | 68.6 µM (active) | 61.1 µM (active) | inactive | inactive | inactive | inactive | inactive | inactive | inactive | inactive | inactive | inactive | inactive | inactive |  |  | 54.5 µM (active) | 1.93 µM (active)
